Where “and” joins values, the source holds several entries; their conditions need not be identical. Identical values can stand only once. A structure can be active in one record and inactive in another. Calls of active or inactive are those of the source. The calls were made as follows: active = hit-call score of the fitted dose curve at least 0.9, where 1 is the maximum; inactive = score below 0.9.
Experiment: CCTE_Shafer_MEA_dev_burst_rate: CCTE's Neural Network Formation Assay for Burst Rate, Shafer Lab (AID 2284042);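 as to AC50: potency for loss of burst rate below DMSO control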
Method in brief: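 Primary rat cortical neurons on PEI-coated 48-well MEA plates (laminin added with cells at plating) (16 electrodes/well), exposed from plating to day 12, dosing renewed at DIV 5 and 9. Burst rate averaged over active electrodes, recorded DIV 5, 7, 9, 12, summarized as AUC; loss versus DMSO.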

Structure (SMILES) | AC50 | outcome
CN(C)C(=S)SSC(=S)N(C)C | 12.7 nM (active) | –
CCCCOC(=O)c1ccccc1C(=O)OCCCC | – | inactive
CCNc1nc(Cl)nc(NC(C)C)n1 | – | inactive
C=CCC1=C(C)C(OC(=O)C2C(C=C(C)C)C2(C)C)CC1=O (stereo not given) | – | inactive
C=CC1(C)OC(=O)N(c2cc(Cl)cc(Cl)c2)C1=O (stereo not given) | – | inactive
CCCCNC(=O)n1c(NC(=O)OC)nc2ccccc21 | – | inactive
COc1ccc(C(c2ccc(OC)cc2)C(Cl)(Cl)Cl)cc1 | – | inactive
COC(=O)N(OC)c1ccccc1COc1ccn(-c2ccc(Cl)cc2)n1 | 91.4 nM (active) | inactive
CCOc1cc(Oc2ccc(C(F)(F)F)cc2Cl)ccc1[N+](=O)[O-] | 9620 nM (active) | –
CO/C=C(/C(=O)OC)c1ccccc1Oc1cc(Oc2ccccc2C#N)ncn1 | 1.14 µM (active) and 1.39 µM (active) | –
COP(N)(=O)SC (stereo not given) | – | inactive
Cc1ccc(-c2c(Cl)nc(C#N)n2S(=O)(=O)N(C)C)cc1 | 15200 nM (active) | –
CC(C)(C)c1ccc(CSc2cnn(C(C)(C)C)c(=O)c2Cl)cc1 | 4.9 nM (active) | –
COP(=S)(OC)Oc1nc(Cl)c(Cl)cc1Cl | – | inactive
CCCCNC(=O)OCC#CI | 3.94 µM (active) and 1.33 µM (active) | –
CCCCC(CC)COC(=O)c1ccccc1C(=O)OCC(CC)CCCC (stereo not given) | 2.98 µM (active) and 6.34 µM (active) | inactive
C=CCC1=C(C)[C@@H](OC(=O)[C@@H]2[C@@H](C=C(C)C)C2(C)C)CC1=O | – | inactive
N#Cc1nn(-c2c(Cl)cc(C(F)(F)F)cc2Cl)c(N)c1S(=O)C(F)(F)F (stereo not given) | – | inactive

Reference: PubChem BioAssay (EPA / NIEHS)
